# Source: PubChem
# Compounds with a hit are over-represented: about 5.8% of the library has one in this group of screens.
# ALOX12 inh: inhibitors of human 12S-lipoxygenase ALOX12 | purified 12hLO, xylenol orange hydroperoxide absorbance | Potency, µM (titrated, usually from 108 µM), without a hit: at the top dose activity change, negative = inhibition, actives largely listed as inhibitors | actives 1.1% (n = 580,000); further: on the % scale 0 is the no-effect control and ±100 the full control effect
# Target sequence (P18054 whole entry, looked up): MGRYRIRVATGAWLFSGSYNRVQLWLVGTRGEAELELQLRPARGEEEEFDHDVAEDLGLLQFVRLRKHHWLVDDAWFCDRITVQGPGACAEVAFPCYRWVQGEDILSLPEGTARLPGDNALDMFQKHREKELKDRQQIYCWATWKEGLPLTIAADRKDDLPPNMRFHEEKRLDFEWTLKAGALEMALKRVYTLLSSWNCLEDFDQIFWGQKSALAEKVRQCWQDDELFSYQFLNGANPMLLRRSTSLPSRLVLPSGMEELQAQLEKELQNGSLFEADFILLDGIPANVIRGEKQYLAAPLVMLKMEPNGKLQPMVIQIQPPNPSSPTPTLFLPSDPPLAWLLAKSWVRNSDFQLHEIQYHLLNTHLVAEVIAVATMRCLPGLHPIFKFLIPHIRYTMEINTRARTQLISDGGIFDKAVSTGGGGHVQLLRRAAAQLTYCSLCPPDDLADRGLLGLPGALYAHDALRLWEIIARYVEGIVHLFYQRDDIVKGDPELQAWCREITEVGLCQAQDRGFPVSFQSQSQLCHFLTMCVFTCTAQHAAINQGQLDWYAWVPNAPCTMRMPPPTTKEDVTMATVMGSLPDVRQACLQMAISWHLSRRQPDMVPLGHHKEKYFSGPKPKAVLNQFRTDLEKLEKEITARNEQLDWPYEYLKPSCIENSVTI
#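 Purified human 12hLO at 150 nM in 25 mM Hepes, 0.01% Triton X-100, pH 7.0, preincubated 15 min at room temperature with compound. Reaction started with 40 uM arachidonic acid, 30 min at room temperature. Hydroperoxide measured by Fe-xylenol orange, 573/405 nm absorbance ratio.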
# PINK1 modulator: PINK1 expression modulation; PINK1 immunofluorescence, high-content cytometry, 24 h; Potency, µM (titrated, usually from 76.6 µM), inactives show at the top dose activation (PINK1 increase), usual class: activators; AID 624263; actives 0.2% (n = 410,000); active means well fitted activation curve with a large enough effect; inconclusive means small, poorly fitted or top-dose-only effect; cell line not stated here; further: % of control where 0% means no effect; nearly all actives have a fitted effect of over 65% in size
#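 A stable cell line was treated with compounds at 5 concentrations for 24 hours, with CCCP as control. PINK1 levels and mitochondrial localization were measured by immunofluorescence with mitochondrial, cell and nuclear markers after fixation, read by laser-scanning cytometry.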
# MCF10A rereplic: DNA re-replication induction in MCF 10a cells; MCF 10A DNA re-replication, Hoechst nuclear intensity, 48 h; Potency, µM (highest dose often 46.1 µM), inactives show at the highest dose activity, positive = re-replication, hits mostly activators; actives 2.9% (n = 350,000); further: % of control where 0% means no effect; nearly all actives have a fitted effect of over 50% in size
# KB-V1 MDR tox: KB-V1 MDR subline cytotoxicity | Potency, µM (top dose mostly 46.1 µM), actives largely listed as cytotoxic | KB-V1 MDR cells viability, CellTiter-Glo, 72 h | actives 3.4% (n = 400,000); further: on the % scale 0 is the no-effect control and ±100 the full control effect; nearly all actives have a fitted effect of over 60% in size
#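 KB-V1 cells (P-gp-expressing MDR subline of KB-3-1) in phenol-red-free DMEM with 10% FBS were exposed to library compounds over a concentration series for 72 h at 37 degrees C. Viability read by CellTiter-Glo luminescence; concentration-effect curves fitted after normalization.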
# KB-3-1 tox: kills parental KB-3-1 adenocarcinoma cells; Potency, µM (top dose mostly 46.1 µM), actives largely listed as cytotoxic; actives 1.4% (n = 400,000); KB-3-1 viability, CellTiter-Glo ATP luminescence, 72 h; AID 1347075; further: on the % scale 0 is the no-effect control and ±100 the full control effect; nearly all actives have a fitted effect of over 60% in size
#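 KB-3-1 cells, DMEM (no phenol red) + 10% FBS; compound by pin transfer, 72 h, 37 °C. Readout: CellTiter-Glo luminescence after 10 min. Data normalized, curve-fitted.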
# SW480 rereplic: inducers of DNA re-replication in SW480 colon cancer cells. SW480 DNA re-replication, Hoechst DNA content imaging, 48 h. Potency, µM (titrated, usually from 46.1 µM), inactives show top-dose re-replication activation, most hits filed as activators. actives 1.8% (n = 340,000); further: % of control where 0% means no effect; nearly all actives have a fitted effect of over 55% in size
#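 Hoechst fluorescence of nuclei (405 nm excitation, 500-530 nm emission) measured by plate-scanning imager after 48 hr compound exposure at 37 C; re-replication scored as increased number of nuclei with elevated intensity.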
# * hit, by the source's call; i = inactive; ? = inconclusive; . = no result given; ! = not active in a repeat; [ ] = dose if it differs, or a comment. Unless noted, the call rests on the fitted dose curve; in most records, active means well fitted curve in the direction sought with a large enough effect; inconclusive means small, poorly fitted or top-dose-only effect, or another doubt; inactive means no such curve, though single readings can be large; an effect the other way counts as inactive or inconclusive. Potency means the concentration at half of the fitted maximal effect.
SMILES,ALOX12 inh,PINK1 modulator,MCF10A rereplic,KB-V1 MDR tox,KB-3-1 tox,SW480 rereplic
Cc1ccc(C(=O)NCC(c2ccc(F)cc2)N2CCOCC2)cc1S(=O)(=O)N1CCOCC1 (configuration not stated),-3%,3%,7%,21µM*,i,-2%
O=C(Nc1cccc2[nH]ccc12)C(=O)NC1CCCC1,5%,.,.,.,.,.
O=C(Nc1cccc2[nH]ccc12)C(=O)NC(c1ccccc1)c1ccccc1,23%,.,.,.,.,.
Cc1cc(C)n(CCc2nc(-c3ccco3)cs2)n1,?,5%[38.3 µM],-20%,i,i,-7%
Cn1c(-c2ccc(F)cc2)cc2onc(-c3c(F)cccc3Cl)c2c1=O,-27%,0%,2.3µM*,i,i,-2%
N#Cc1c(SC(C(=O)O)c2ccccc2)nc2c(c1-c1cccs1)CCCC2 (configuration not stated),?,0%,-12%,i,i,8%
CCNC(=O)[C@@H]1CCCN1C(=O)[C@H](CCCN=C(N)N)NC(=O)[C@H](CC(C)C)NC(=O)[C@@H](Cc1c[nH]c2ccccc12)NC(=O)[C@H](Cc1ccc(O)cc1)NC(=O)[C@H](CO)NC(=O)[C@H](Cc1c[nH]c2ccccc12)NC(=O)[C@H](Cc1cnc[nH]1)NC(=O)[C@@H]1CCC(=O)N1,.,.,30µM*,.,.,?
CC(C)CC(NC(=O)OCc1ccccc1)C(=O)NC(Cc1ccccc1)C(=O)CCl (configuration not stated),-30%,-7%,7.3µM*,?,?,6.5µM*
CCOc1ccc2c(=O)c(-c3ccc(OC)c(OC)c3)coc2c1,37%,.,.,.,.,.
CCOc1ccccc1C(=O)Nc1cc(OC)ccc1OC,25%,0%,9%,15µM*,i,1%
CCOC(=O)CSc1nc2c(sc(=S)n2-c2ccc(OCC)cc2)c(=O)[nH]1,64%,0%,1%,i,i,-7%
CC1CN(CCS(=O)c2ccccc2)CC(C)O1 (configuration not stated),-1%,.,.,.,.,.
COc1ccccc1[C@@H]1C(c2cccc(C)c2)=NN(c2ccc(Br)cc2)[C@H]1C(=O)N1CCOC1=O,?,0%,?,i,i,21µM*
CCCN(CCOC)Cc1ccc(C#N)cc1,0%,.,.,.,.,.
Cc1cccc(-n2cc(CN3CCN(c4ccccn4)CC3)c(-c3cccc(F)c3)n2)c1,-7%,4%,15%,i,?,-2%
O=C(CSc1ncn[nH]1)Nc1ccccc1Sc1ccccc1,25%,-5%[38.3 µM],20%,15µM*,i,0%
COC(=O)/C=C/C(=O)Nc1cccc(C(F)(F)F)c1,-15%,?,23µM*,i,i,?
O=C(Nc1ccccc1-c1ccccc1)C1CCCC1,20%,4%,13µM*,?,7.3µM*,?
Cc1ccc2[nH]cc(C(C(=O)O)N3CCN(c4ccc(F)cc4)CC3)c2c1 (configuration not stated),-8%,.,.,.,.,.
COc1cccc(-c2cccc(COc3cnc4c(ccn4CC(=O)O)c3)c2)c1F,50µM*,.,.,.,.,.
Oc1c(C(c2ccccn2)N2CCC(Cc3ccccc3)CC2)cc(Cl)c2cccnc12 (configuration not stated),?,-1%,16µM*,2.6µM*,?,?
O=C(C1CCN(S(=O)(=O)c2ccccc2)CC1)N1CCCC1c1ccc2c(c1)OCCCO2 (configuration not stated),-7%,.,.,.,.,.
CCC(Oc1ccccc1Cl)C(=O)O (configuration not stated),-7%,.,.,.,.,.
CCN(CC)C1=NC(=O)C(CC(=O)Nc2cccc(C(=O)NCCc3ccccc3OC)c2)S1 (configuration not stated),1.1µM*,.,.,.,.,.
CCOC(=O)COc1ccc(C2NC(C(=O)O)CS2)cc1 (configuration not stated),32µM*,1%,0%,?,i,-6%
SMILES,ALOX12 inh,PINK1 modulator,MCF10A rereplic,KB-V1 MDR tox,KB-3-1 tox,SW480 rereplic
COC(=O)c1cc2c(n1S(=O)(=O)c1ccc(C)cc1)C(=O)C(=O)c1[nH]cc(C(=O)OCc3ccccc3)c1-2,.,-6%,8%,7.3µM*,3.3µM*,?
CCCC(=O)Oc1ccc2c(=O)c(Oc3cc(C)cc(C)c3)c(C(F)(F)F)oc2c1,-15%,.,.,.,.,.
CC(=O)Nc1ccc(S(=O)(=O)Nc2nc3ccccc3nc2Nc2cccc3ccccc23)cc1,-7%,.,.,.,.,.
O=C1CC(N2C(=O)/C(=C/C=C/c3ccccc3)SC2=S)C(=O)N1c1ccccc1 (configuration not stated),-21%,5%,4.6µM*,i,i,-40%
O=C(CSc1ncnc2nc[nH]c12)c1ccccc1,?,4%,?,?,?,4%
CCOc1c(Cl)cc(CNC(C)(C)CC(C)(C)C)cc1OC,0%,?,8.2µM*,?,?,4%
COc1ccccc1N1CCN(C(=O)CSc2ncnc3scc(-c4ccccc4)c23)CC1,-10%,-1%,7%,?,?,1%
O=C(c1ccccc1)c1ccc(NCCCn2ccnc2)c([N+](=O)[O-])c1,-19%,0%,25%,5.2µM*,?,-5%
COc1cccc(CN(C)C(=O)c2cc(S(=O)(=O)NCc3ccccc3)ccc2C)c1OC,4%,0%,2%,18µM*,i,-7%
COc1ccc(-c2cc(-c3nnc(COC(=O)C4CC4)o3)c3ccccc3n2)cc1OC,-5%,1%,?,?,?,21µM*
CNc1c(NC(=O)NCCC(C)C)c(=O)oc2ccccc12,-2%,.,.,.,.,.
COc1ccccc1-c1cc(C(=O)Nc2cccnc2Cl)no1,-6%,9%,-10%,i,i,8%
Cc1nc2ccccc2n1Cc1ccc(Cl)cc1,23%,0%,?,7.3µM*,?,?
O=C(NCc1ccccc1)C(c1ccccc1)N(Cc1cccs1)C(=O)c1cnccn1 (configuration not stated),7%,-1%[38.3 µM],?,23µM*,i,11%
O=Nc1c(O)[nH]c2ccc(Cl)c(Cl)c12,?,-4%,18%,?,0.41µM*,1%
Cc1cc(C([O-])=C(C(=S)Nc2ccc(F)cc2)[n+]2ccccc2)c(C)n1-c1ccc(F)cc1,?,8%,8%,i,i,-7%
COCCNC(=O)/C(C#N)=C/C=C/c1ccccc1[N+](=O)[O-],-6%,4%,15µM*,?,i,23%
CCCCOc1ccc(C(=O)N2CCC[C@H]2c2nc(-c3ccc(OC)cc3)no2)cc1,0%,.,.,.,.,.
Cc1cccc(-n2ncc3c(Nc4c(C)cc(C)cc4C)ncnc32)c1,-14%,9%,.,?,9.2µM*,.
CCOc1ccc(-c2cc3c(=O)n(CCNC(=O)c4ccccc4OC)ccn3n2)cc1,0%,.,.,.,.,.
